Inconclusive results are not listed. Entries that show only a call come without a potency. The source made the active and inactive calls. Calls follow the shape of the dose curve; as a rule, active = well fitted inhibition curve with a large enough effect; inconclusive = small, poorly fitted or top-dose-only effect; inactive = no such curve, though single readings can be large or run the other way.
The compounds below were run against Tumor susceptibility gene 101 protein (Homo sapiens) (UniProt Q99816) (assay: qHTS Assay for Iinhibitors of HIV-1 Budding by Blocking the Interaction of PTAP/TSG101: Hit Validation (AID 651600; also: nearly all actives have a fitted effect of over 70% in size)). Conditions: PTAP peptide/TSG101 UEV interaction, biochemical assay; series mostly up to 57.5 µM.
Procedure, shortened: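 Fluorescence polarization binding assay: Tsg101 binding domain (10 uM) mixed with compounds and FITC-labeled PTAP peptide (50 nM) in HEPES pH 7.5, 0.15 M NaCl, 0.01% Tween 20, EDTA, TCEP; 20 min at r.t.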
Potency is read from the fitted curve at half-maximal effect.

Tumor susceptibility gene 101 protein (Homo sapiens), sequence (Q99816 whole entry, looked up, the tested form may be a part): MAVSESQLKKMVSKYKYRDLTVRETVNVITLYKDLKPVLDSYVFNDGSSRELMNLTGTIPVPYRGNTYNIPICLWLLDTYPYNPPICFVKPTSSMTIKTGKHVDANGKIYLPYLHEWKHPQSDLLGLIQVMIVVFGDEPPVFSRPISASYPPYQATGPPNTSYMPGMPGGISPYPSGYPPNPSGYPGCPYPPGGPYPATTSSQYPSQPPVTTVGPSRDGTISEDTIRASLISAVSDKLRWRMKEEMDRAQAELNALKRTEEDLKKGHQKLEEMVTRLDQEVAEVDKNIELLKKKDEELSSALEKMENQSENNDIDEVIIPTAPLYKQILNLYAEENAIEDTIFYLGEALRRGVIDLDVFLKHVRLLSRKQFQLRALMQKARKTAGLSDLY

SMILES | Potency
Brc1ccc(C2=CC(c3ccco3)n3ncnc3N2)cc1 (centres undefined) | inactive
COCCN(CCOC)Cc1c(O)ccc2c1O/C(=C\c1ccco1)C2=O | 13 µM (active)
CCCCCCn1c(=O)[nH]c2nc3cc(N)ccc3nc2c1=O | 14.6 µM (active)
CC(C)c1nnc(N2C(=O)C(O)=C(C(=O)c3cccs3)C2c2ccccc2)s1 (centres undefined) | 8.19 µM (active)
CCN(CC)c1ccc(/C=C(\C#N)C(=O)NCc2ccccc2)cc1 | 14.6 µM (active)
Cc1ccc(C2C=C(c3ccccc3)Nc3nc(NS(C)(=O)=O)nn32)cc1 (centres undefined) | inactive
CC1=CC(=C(C#N)c2nc3ccccc3s2)C=C(C)N1c1ccc(F)cc1F | 13 µM (active)
CCOC(=O)Cn1c(=NC(=O)c2ccc([N+](=O)[O-])s2)sc2ccccc21 | inactive
O=C(OCCN1C(=O)c2cccc3c(N4CCOCC4)ccc(c23)C1=O)c1ccc(Cl)cc1 | 18.3 µM (active)
Clc1ccc(-c2nnc3sc(-c4ccc(Br)o4)nn23)cc1 | 4.61 µM (active)
CCCCCCCCOc1ccc(C2OC34CCCCC3C(C#N)(C#N)C2(C#N)C(=N)O4)cc1 (centres undefined) | inactive
CCN(C(=O)c1sc2nc3n(c(=O)c2c1C)CCCC3)c1ccccc1F | inactive
Cc1ccc(Nc2ccc([N+](=O)[O-])ccc2=O)cc1 | inactive
O=C(CCN1C(=O)/C(=C/c2ccco2)SC1=S)Nc1ccc(O)cc1C(=O)O | inactive
Cc1ccc(OC(=O)c2ccc3nc(C)sc3c2)cc1 | inactive
Nc1ccc2c(c1)C/C(=C/c1ccco1)C2=O | inactive
Cc1ccc(CSc2nnc3c(n2)OC2(Nc4ccccc4-3)C(=O)Nc3ccc(F)cc32)cc1 (centres undefined) | inactive
CCN(CC)S(=O)(=O)c1ccc(C(=O)OCCN2C(=O)c3cccc4c(N5CCOCC5)ccc(c34)C2=O)cc1 | 4.11 µM (active)
Cc1ccc2nc(-c3ccco3)c(Nc3ccccc3)n2c1 | inactive
O=[N+]([O-])c1cc(Cl)cc(/C=N/NC(=S)Nc2ccc(S(=O)(=O)N3CCOCC3)cc2)c1O | inactive
Nc1c(C(=O)O)sc2nc(-c3ccccc3)cc(-c3ccc(Cl)cc3)c12 | inactive
CNc1c2cccc(C)c2nc2c(C(=O)NCCN(C)C)cccc12 | 16.3 µM (active)
Cc1ccccc1N1C(=O)c2cccc3c(N(C)CCO)ccc(c23)C1=O | 13 µM (active)
CCOC(=O)N1CCN(c2nc3ccccc3nc2C(C#N)S(=O)(=O)c2ccc(C)cc2)CC1 (centres undefined) | inactive

— PubChem BioAssay (NCATS)
